The values below come from PubChem BioAssay (NCATS).

Each structure is given as a SMILES string. Records with an inconclusive call do not appear. Active and inactive are the calls of the source. The call rests on the fitted dose curve; in most records, active means well fitted inhibition curve with a large enough effect; inconclusive means small, poorly fitted or top-dose-only effect; inactive means no such curve, though single readings can be large or run the other way.

Rap guanine nucleotide exchange factor 3 (Homo sapiens), sequence (O95398 whole entry, looked up): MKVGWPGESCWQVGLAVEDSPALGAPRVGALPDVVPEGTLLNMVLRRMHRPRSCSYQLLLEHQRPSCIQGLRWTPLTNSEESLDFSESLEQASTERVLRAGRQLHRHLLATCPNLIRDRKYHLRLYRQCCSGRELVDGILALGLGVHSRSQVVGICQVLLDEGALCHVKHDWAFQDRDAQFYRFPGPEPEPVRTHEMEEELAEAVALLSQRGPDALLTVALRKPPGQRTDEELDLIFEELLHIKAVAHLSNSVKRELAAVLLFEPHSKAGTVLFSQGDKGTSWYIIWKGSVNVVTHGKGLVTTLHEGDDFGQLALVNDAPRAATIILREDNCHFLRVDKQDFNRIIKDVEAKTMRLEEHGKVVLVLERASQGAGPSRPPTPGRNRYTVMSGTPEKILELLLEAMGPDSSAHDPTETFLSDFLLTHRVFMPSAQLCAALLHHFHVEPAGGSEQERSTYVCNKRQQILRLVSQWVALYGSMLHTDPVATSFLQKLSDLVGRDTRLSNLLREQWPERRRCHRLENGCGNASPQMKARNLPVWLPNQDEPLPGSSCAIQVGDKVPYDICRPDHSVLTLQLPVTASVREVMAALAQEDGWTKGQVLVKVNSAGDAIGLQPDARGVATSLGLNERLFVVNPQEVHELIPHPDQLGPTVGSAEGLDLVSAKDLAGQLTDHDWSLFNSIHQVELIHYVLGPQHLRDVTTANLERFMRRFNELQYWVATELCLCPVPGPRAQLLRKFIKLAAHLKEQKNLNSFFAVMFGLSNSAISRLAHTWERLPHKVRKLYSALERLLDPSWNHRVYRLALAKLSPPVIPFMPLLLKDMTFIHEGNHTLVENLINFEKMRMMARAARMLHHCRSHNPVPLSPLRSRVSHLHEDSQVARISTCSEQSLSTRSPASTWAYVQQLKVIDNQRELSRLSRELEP

This assay concerns the target Rap guanine nucleotide exchange factor 3 (Homo sapiens) (UniProt O95398). Kind of assay: Counterscreen qHTS for antagonist of cAMP-regulated guanine nucleotide exchange factor 3 (EPAC1) (AID 1645888).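 Further: fluorescence loss as bound BODIPY-GDP is released from Rap1B; % of control where 0% means no effect.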 The settings on record: Rap1B-BODIPY-GDP nucleotide exchange, fluorescence; series mostly up to 154 µM; activity change, negative = inhibition: at the top concentration. An outline of the steps: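 Rap1B–BODIPY-GDP (250 nM) with 50 uM GDP; compounds pin-transferred to 9.74 nM–152 uM final (activator) or from 7.32 nM upwards (inhibitor). Fluorescence Ex/Em 480/540 nm read at 5 and 30 min, then after adding cAMP or buffer, at room temperature.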
`O=C(c1noc2c1CCc1ccccc1-2)N1CCCc2ccccc21`: the “activity change, negative = inhibition” value is 25.8% (inactive).
The result for `CC1CN(c2nc(-c3ccccc3)nc3ccccc23)CC(C)O1` (stereo unspecified) reads 3.46% [at 30.8 µM] (inactive).
Take `C=C1SC(Nc2c(C)cc(C)cc2C)=NC12CCCCC2`: the “activity change, negative = inhibition” value was 24.8% (inactive).
With `Cc1ccc(-c2nn3cnnc3c3ccccc23)cc1C` the figure was -44.9% [at 30.8 µM] (inactive); with `COc1ccccc1C1CC(=O)Oc2cc(C)c(Cl)c(C)c21` (stereo unspecified), 3.69% [at 30.8 µM] (inactive); with `CC1CN(c2nc3ccccc3cc2-c2ccccc2)CC(C)O1` (stereo unspecified), 11.5% (inactive).
With `COC(=O)c1ccc2nc(-c3ccc(F)cc3)c(CC3CCCCC3)n2c1` the figure was -8.86% [at 30.8 µM] (inactive); with `C=CCOc1ccc(/C=N/NC(C)=O)cc1OCC`, -12.7% (inactive); with `CC(OC(=O)c1ccccc1Oc1ccccc1)C(=O)NC1CC1` (stereo unspecified), 0.144% (inactive).
For the molecule `C=C[C@]1(C)C[C@@H](OC(=O)CSCCN(CC)CC)[C@]2(C)C(C)CC[C@]3(CCC(=O)[C@H]32)[C@@H](C)[C@@H]1O` (stereo partly specified), the “activity change, negative = inhibition” value was 22.7% (inactive).
The result for `CCCC(CNC(C)=O)(C1=CCCCC1)c1ccccc1` (stereo unspecified) reads 1.17% [at 30.8 µM] (inactive); that for `COC(=O)c1cn(C(=O)c2ccc(C)cc2C)c2ccccc12`, 16.4% (inactive); that for `COC(=O)c1ccccc1C(=O)c1c(C)cc(C)cc1C`, 4.03% [at 30.8 µM] (inactive).
The result for `O=C(/C=C/c1cccc(Cl)c1Cl)OCC(=O)N1CCOCC1` reads 16.1% (inactive); that for `CCOC(=O)C1Oc2ccccc2C(c2ccc(F)cc2)=C1C(=O)OC` (stereo unspecified), -24.6% [at 30.8 µM] (inactive); that for `Cc1ccc2cccc(Oc3nnnn3-c3ccccc3)c2n1`, 3.96% (inactive).
With `C=CCSc1nc2ccccc2c(=O)n1Cc1ccccc1` the figure was 17.3% [at 30.8 µM] (inactive); with `c1ccc(CNc2c(-c3cccc(SC4CCCCC4)c3)nc3ccccn23)cc1`, 4.85% [at 30.8 µM] (inactive).
`COC(=O)c1ccc2nc(-c3ccc(OC)c(OC)c3)c(CC3CCCCC3)n2c1`: the “activity change, negative = inhibition” value is -3.95% (inactive).
The result for `COc1ccc(N2C(=O)CSC2c2ccccc2F)c(OC)c1` (stereo unspecified) reads 27.1% (inactive); that for `O=C1[C@H]2CCC=C[C@H]2[C@H](c2ccccc2Br)N1Cc1ccccc1`, 7.02% (inactive).
With `Cc1ccc(C2N(c3cccc(Cl)c3)C(=O)N3CCCN23)cc1` (stereo unspecified) the figure was -4.78% [at 30.8 µM] (inactive); with `COc1ccc(S(=O)(=O)N2CCCC2)c(Cl)c1Cl`, 12.2% [at 30.8 µM] (inactive); with `O=C(O)CCCN1C(=O)/C(=C/c2cn(-c3ccccc3)nc2-c2cccs2)SC1=S`, 42.1% (inactive).
Consider `COC(=O)c1ccc2nc(-c3cccc(Br)c3)c(Cc3ccsc3)n2c1`, for which the activity change, negative = inhibition was -25% [at 30.8 µM] (inactive).
With `CCCCC1=C(C(=O)OCC)C(C(=O)OCC)Oc2ccccc21` (stereo unspecified) the figure was -14.5% (inactive).
